This is a sample that favours compounds with a hit; in the whole collection about 6.5% have one here.
Lassa entry inh = qHTS for Inhibitors of binding or entry into cells for Lassa Virus; actives 1.2% (n = 300,000); Lassa virus pseudotype entry inhibition, cell reporter; Potency, µM (doses to about 37.9 µM), hits mostly inhibitors; calls by dose curve; tested in HEK293 cells; also: nearly all actives have a fitted effect of over 50% in size
HCMV antiviral = qHTS Assay for inhibitors of the human cytomegalovirus (HCMV) | HFF cells, HCMV-luciferase reporter, 72 h; hits give low values | activity change, negative = inhibition, % at 57.5 µM | actives 4.5% (n = 410,000) | AID 1259415, 2018; in the data active = activity change below about -60%; inconclusive = no clear call, values can overlap the other calls; inactive = above about -39%
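Two compound doses tested in HFFs infected with HCMV-luciferase, MOI 1 PFU/cell, 72 h at 37C. Lysate luminescence read with OneGlo; data normalized against buffer-only and 10uM Salinomycin inhibitor controls.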
VACV mCherry inh = qHTS for Stage-Specific Inhibitors of Vaccinia Orthopoxvirus: mCherry Reporter Primary qHTS; actives 0.63% (n = 310,000); Vaccinia virus mCherry reporter infection, fluorescence; Potency, µM (doses to about 36.5 µM), most hits filed as inhibitors; calls by dose curve; tested in A549 cells; also: nearly all actives have a fitted effect of over 35% in size
Marburg entry inh = qHTS for inhibitors of binding or entry into cells for Marburg Virus; actives 1.8% (n = 300,000); Marburg virus pseudotyped entry inhibition, cell reporter; Potency, µM (series often up to 37.8 µM), usual class: inhibitors; calls by dose curve; tested in HEK293 cells
FMDV antiviral = High Throughput Screening for Foot and Mouth Disease Virus Antivirals; FMDV antiviral cell-based qHTS; actives 1.2% (n = 410,000); AID 1159524, 2015; Potency, µM (highest dose often 57.9 µM), most hits filed as inhibitors; calls by dose curve; tested in HEK293T cells; also: read-out not given here; nearly all actives have a fitted effect of over 45% in size
Vaccinia Venus = qHTS for Stage-Specific Inhibitors of Vaccinia Orthopoxvirus: Venus Reporter Primary qHTS | Vaccinia virus Venus reporter expression, fluorescence | Potency, µM (doses to about 36.5 µM), hits mostly inhibitors | actives 0.46% (n = 330,000); calls by dose curve; tested in A549 cells; also: nearly all actives have a fitted effect of over 30% in size
Of the large screens only hits and unclear results are named; the others gave an inactive call.

CN(C)c1ccc(/C=C/[N+](=O)[O-])cc1	none
CCC(C)c1ccc(OCC(=O)Nc2cccc3ccc(C)nc23)cc1 (stereo not drawn)	Lassa entry inh inconclusive
CS(=O)(=O)c1ccc(Cl)c(NC(=O)CCl)c1	Lassa entry inh 17.8µM, VACV mCherry inh inconclusive, Marburg entry inh inconclusive, FMDV antiviral 25.1µM, Vaccinia Venus inconclusive
O=S(=O)(c1ccccc1)c1nc(Nc2cccc(O)c2)sc1Cl	Lassa entry inh inconclusive, HCMV antiviral -67, Marburg entry inh inconclusive
C=COC(=O)NC1CCc2cc(OC)c(OC)c(OC)c2-c2ccc(SC)c(=O)cc21 (stereo not drawn)	Lassa entry inh inconclusive, HCMV antiviral inconclusive, Vaccinia Venus inconclusive
C/C(=N/Nc1cc(-c2ccccc2)nc(-c2ccccc2)n1)c1ccc(O)cc1	HCMV antiviral -65, VACV mCherry inh inconclusive, Marburg entry inh inconclusive, Vaccinia Venus inconclusive
Cc1c(CCOC(=O)C23CC4(C)CC(C)(CC(C)(C4)C2)C3)sc[n+]1CC(=O)c1ccccc1	HCMV antiviral -100, VACV mCherry inh inconclusive, Marburg entry inh inconclusive, FMDV antiviral 28µM, Vaccinia Venus inconclusive
COCCn1c(N2CCN(c3ccccc3)CC2)nc2c1c(=O)n(C)c(=O)n2C	FMDV antiviral inconclusive (no result: Lassa entry inh)
COc1ccc(N2C(=O)/C(=C/c3ccc(C)o3)C(=O)NC2=S)cc1	FMDV antiviral inconclusive (no result: Lassa entry inh, VACV mCherry inh, Marburg entry inh, Vaccinia Venus)
CCCCn1nnnc1C(c1cc2ccccc2o1)N1CCN(c2ccccc2F)CC1 (stereo not drawn)	none (no result: Lassa entry inh, Marburg entry inh)
Cc1c(C(=O)Nc2ccc(F)cc2)oc2ccc(S(=O)(=O)N3CCCCCC3)cc12	FMDV antiviral 28.2µM (no result: Marburg entry inh)
CC1CCCC(=O)CCC/C=C/c2cc(O)cc(O)c2C(=O)O1 (stereo not drawn)	none (no result: Lassa entry inh, HCMV antiviral, Marburg entry inh)
O=C(O)[C@@H]1CC(=O)n2c(nc3ccccc32)S1	none (no result: Lassa entry inh, HCMV antiviral, VACV mCherry inh, FMDV antiviral, Vaccinia Venus)
C=CCN(C)C1=NC(c2ccccc2)C(C(=O)OC)=C(C)N1CCOC (stereo not drawn)	none (no result: Lassa entry inh, HCMV antiviral, VACV mCherry inh, FMDV antiviral, Vaccinia Venus)
CCOc1ccc2nc(NC(=O)CSc3nc4c(c(=O)n(C)c(=O)n4C)n3C(C)C)sc2c1	Marburg entry inh inconclusive, FMDV antiviral 22µM
COc1ccc(CN(Cc2ccco2)C(=O)COc2ccccc2OC)cc1	none
C/C(=N\NC(=S)Nc1ccc(F)cc1)c1ccc2c(c1)OCCO2	Lassa entry inh inconclusive, Marburg entry inh 1µM, Vaccinia Venus inconclusive
COc1cc(/C=N/NC(=O)c2ccncc2)cc(OC)c1OC	none
CCCC(=O)NC(c1ccc(Cl)cc1)c1ccc2cccnc2c1O (stereo not drawn)	Lassa entry inh 4µM, HCMV antiviral -100, VACV mCherry inh inconclusive, Marburg entry inh 3.5µM, Vaccinia Venus inconclusive
CCCC(=O)Nc1nnc([C@H]2C[C@H](O)[C@@H](CO)O2)s1	HCMV antiviral -96 (no result: Lassa entry inh, Marburg entry inh)
C[C@H](N)CN1CCc2ccc(Br)cc21	Lassa entry inh inconclusive, HCMV antiviral inconclusive, Marburg entry inh 3.5µM
CCN(C(=O)Cn1c(=O)n(CCCS(=O)(=O)C2CCCCC2)c(=O)c2ccccc21)c1cccc(C)c1	none
CCCCc1c(-c2ccccc2OC)ncn1Cc1ccc(-c2ccccc2)cc1	VACV mCherry inh inconclusive, FMDV antiviral 28µM, Vaccinia Venus inconclusive (no result: Lassa entry inh, Marburg entry inh)
Cc1cc(C=C2C(=O)c3ccccc3C2=O)c(C)n1-c1ccccc1	Lassa entry inh inconclusive, Marburg entry inh 6.5µM, FMDV antiviral 1.1µM (no result: VACV mCherry inh, Vaccinia Venus)
O=C(Nc1nc2ccccc2n1CCN1CCOCC1)c1cn(-c2ccccc2)nc1-c1ccccc1	Lassa entry inh inconclusive, HCMV antiviral inconclusive, VACV mCherry inh 28.2µM, Marburg entry inh inconclusive, Vaccinia Venus inconclusive
COc1ccc2[nH]c3c(c2c1)CCN1C(=O)C(CC(=O)NCCC2=CCCCC2)C[C@H](C(=O)N2CCCCC2)[C@@]31C (stereo partly drawn)	VACV mCherry inh 10µM, Vaccinia Venus inconclusive (no result: Lassa entry inh)
COC(=O)C1=C(C)N(Cc2ccccc2)C(=NCc2ccc3c(c2)OCO3)NC1CCc1ccccc1 (stereo not drawn)	Lassa entry inh inconclusive (no result: HCMV antiviral, VACV mCherry inh, FMDV antiviral, Vaccinia Venus)
NC(=O)c1cc2ccncc2c2ccccc12	HCMV antiviral -99, Vaccinia Venus inconclusive (no result: Lassa entry inh, Marburg entry inh)
Cc1ccc(CCNC(=O)CCN2N=C(c3ccc(C)cc3)CCC2=O)cc1	none (no result: Marburg entry inh)
C=Nc1ccc(/C=C/c2ccnc3ccccc23)cc1	none (no result: Lassa entry inh, HCMV antiviral, Marburg entry inh, FMDV antiviral)
CC1(C)CC(=O)C2=C(C1)OC1=C(C(=O)CC(C)(C)C1)C2c1ccc(O)c([N+](=O)[O-])c1	none (no result: Lassa entry inh, VACV mCherry inh, Marburg entry inh, Vaccinia Venus)
c1ccc(CN2CCC(Nc3nc(-c4cccs4)nc4ccccc34)CC2)cc1	Lassa entry inh inconclusive, HCMV antiviral inconclusive, Marburg entry inh 11.6µM, FMDV antiviral inconclusive (no result: VACV mCherry inh, Vaccinia Venus)
O=C(/C=C/c1ccc2c(c1)OCO2)c1c(O)n(CCC2=CCCCC2)c(=O)[nH]c1=O	FMDV antiviral inconclusive
Cc1ccc(OCCn2cnc3c2c(=O)n(C)c(=O)n3C)cc1	HCMV antiviral -76.1, FMDV antiviral inconclusive
C=CCn1c2ccccc2c2nnc(SCCCn3c(=O)[nH]c4ccccc43)nc21	Lassa entry inh inconclusive, Marburg entry inh inconclusive, FMDV antiviral inconclusive, Vaccinia Venus 10µM (no result: VACV mCherry inh)
Nc1ccccc1C=C1Cc2ccccc2C1=O	Lassa entry inh inconclusive, Marburg entry inh 7.9µM
COc1cc(C(C)=O)ccc1COc1ccc(C(=O)OCC(=O)NC(C)(C)C)cc1OC	Lassa entry inh inconclusive, Marburg entry inh inconclusive, FMDV antiviral 20µM
CCc1c(C2(O)CCCCC2)[nH]c2ccc(C(F)(F)F)cc12	FMDV antiviral 39.8µM, Vaccinia Venus inconclusive (no result: Lassa entry inh, Marburg entry inh)
O=C(Cn1cnc2ccccc21)N/N=C/C(Br)=C/c1ccccc1	HCMV antiviral -66.3, VACV mCherry inh inconclusive, FMDV antiviral inconclusive, Vaccinia Venus inconclusive
Nc1nc(C(=O)N2CCOCC2)nn1S(=O)(=O)c1ccc(Cl)cc1	none (no result: VACV mCherry inh, Vaccinia Venus)
OCCOc1cccc(CN2CCC(CO)(CCOc3ccccc3)CC2)c1	none (no result: Lassa entry inh, VACV mCherry inh, Marburg entry inh, Vaccinia Venus)
COc1ccc(C(=O)Cn2c(C)nc([N+](=O)[O-])c2Br)cc1	VACV mCherry inh 3.5µM, FMDV antiviral inconclusive, Vaccinia Venus 7.9µM
